# PubChem BioAssay AID602393 (Broad Institute, 2012)
# About 7,000 (2%) of roughly 350,000 compounds were called active. For the sample, actives were picked, then their nearest neighbours and some compounds at random. Unmarked numbers belong to inactive results. Rule as the data show it: active = activation above about 40%; inconclusive = no clear call, values can overlap the other calls; inactive = below that.
# Assay: Bmi1 luciferase reporter increase in mESCs, primary screen, esBAF inhibitor project, mouse ES cells, Bmi1 luciferase knock-in, single point (AID 602393);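 also: 0% = median of the plate's neutral control wells and 100% = double that signal; a rise in the Bmi1 reporter signal indicates esBAF inhibition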
# Conditions: 24 h, at 12.5 µM, stronger effect = higher value, 100% = twice the neutral-well signal
row,SMILES,reporter increase
1,O=C(Cc1ccncc1)NCC[C@H]1CC[C@H](NC(=O)C2CC2)[C@H](CO)O1,-2.52%
2,Cc1csc(NC(=O)NC2(C(F)(F)F)Oc3ccccc3O2)n1,-3.69%
3,COC(=O)c1sc(NC(=O)c2csc3c2CCCC3)nc1C,52.4% (active)
4,C[C@@H]1CN([C@@H](C)CO)S(=O)(=O)c2ccc(C#Cc3ccccc3)cc2O[C@@H]1CN(C)C(=O)C1CC1,-5.48%
5,Cc1ccc(-c2csc(N(Cc3ccco3)C(=O)c3cccs3)n2)cc1,2.94%
6,Cc1noc(C)c1COC(=O)c1cc2ccccc2cc1O,-1.05%
7,C[C@H]1CN([C@@H](C)CO)C(=O)c2cc(-c3ccccc3F)cnc2O[C@@H]1CN(C)C(=O)C1CCCCC1,-0.372%
8,COc1ccc(/C(C)=N/NC(=O)c2ccc3nc[nH]c3c2)cc1,-4.25%
9,CN1CCN(C(=O)C[C@H]2C[C@H]3c4cc(NC(=O)C5CCC5)ccc4O[C@H]3[C@H](CO)O2)CC1,1.39%
10,Cc1ccccc1Nc1nc(-c2cccnc2)cs1,71.3% (active)
11,COc1ccc(/C=N/Nc2nc3ccccc3c(=O)[nH]2)cc1,45.1% (active)
12,CC(=O)Nc1cccc(-c2cc(NC(C)=O)c3ncc(-c4ccccc4)n3c2)c1,-27.3%
13,COC(=O)c1cc(OC)c(OC)cc1NC(=O)CSc1ccc(C)cc1,-15.9%
14,COc1cccc(C(=O)NNS(=O)(=O)c2ccc(F)cc2)c1,-2.92%
15,Cc1ccccc1S(=O)(=O)NCC[C@@H]1CC[C@H](NC(=O)C2CCCCC2)[C@@H](CO)O1,4.09%
16,Cc1ccccc1-c1ccc([C@@H]2[C@H](CO)N3CCCCN(S(=O)(=O)c4ccc(F)cc4)C[C@@H]23)cc1,-4.12%
17,O=C(C[C@H]1C=C[C@@H](NC(=O)C2CC2)[C@H](CO)O1)NCC1CC1,-2.61%

row,SMILES,reporter increase
1,COc1ccccc1C(=O)NCCC(=O)NC1=NCCS1,4.18%
2,CCc1nnc(SCc2cccc(F)c2)nc1CC,-1.92%
3,O=[N+]([O-])c1ccc2c(c1)Nc1nc3ccccc3nc1N2,47.3% (active)
4,CC(C)C1CCN(C(=O)C2CCC(=O)N(C3CCCCCC3)C2)CC1 (centres undefined),55.6% (active)
5,COCC#Cc1cnc2c(c1)C(=O)N([C@H](C)CO)C[C@H](C)[C@H](CN(C)C(=O)Nc1cc(F)ccc1F)O2,-0.321%
6,C[C@@H](O)C#Cc1ccc2c(c1)O[C@@H](CN(C)C)[C@@H](C)CN([C@@H](C)CO)S2(=O)=O,-2.61%
7,CCn1nc(C)c(/C=N/NC(=O)Cc2ccc(Cl)cc2)c1C,64.3% (active)
8,O=C(NCCc1ccc(F)cc1)c1ccc2nccnc2c1,-17.6%
9,C[C@H](CO)N1C[C@H](C)[C@@H](CN(C)S(=O)(=O)c2ccc(Cl)cc2)Oc2ccc(NS(C)(=O)=O)cc2CC1=O,-2.32%
10,O=C(CSc1nc2ccccc2c(=O)n1-c1ccccc1F)N1CCOCC1,-4.38%
11,COc1cccc(NC(=O)COc2cccnc2[N+](=O)[O-])c1,20%
12,CC(=O)Nc1ccc(S(=O)(=O)N(C)CC(=O)NCCC2=CCCCC2)cc1,-5.82%
13,CCNC(=O)C[C@@H]1CC[C@H](NC(=O)NC2CCCCC2)[C@H](CO)O1,-1.71%
14,CC(C)(C)NC(=O)c1cc(NC(=O)c2ccco2)cc(NC(=O)c2ccco2)c1,-7.07%
15,Cc1ccn2c(=O)nc(SCC(=O)NCc3ccc(F)cc3)nc2c1,-3.54%
16,COc1cc(-c2nnc(NC(=O)C3=COCCO3)o2)cc(OC)c1OC,-0.666%
17,Cc1ccc(-c2ccc3c(c2)O[C@H](CN(C)C(=O)Nc2ccccc2)[C@@H](C)CN([C@@H](C)CO)S3(=O)=O)cc1,-1.56%
